Among all 3,200 compounds or so, about 75 (2%) showed an effect of 50% or more. Only a selection was taken, and strong results are over-represented in it overall.
test system: T1, S. aureus MSSA476; set-up: species or system S. aureus MSSA476 (TSB) or V. cholerae SAD30 (LB); 384-well bacterial growth screen at 25 uM, OD600 relative to DMSO control; details: relative growth, OD600, TSB; 25 µM; inhibitor
T1 construct: MSSA476

Row | SMILES | % of control remaining [%]
1 | CC(Cl)C(=O)NCc1nn(-c2ccccc2)c2c1CCC2 (stereo not drawn) [7-P05, 2-chloro-N-({1-phenyl-1H,4H,5H,6H-cyclopenta[c]pyrazol-3-yl}methyl)propanamide] | 91.9937
2 | O=C1C=CC(=O)N1c1ccccc1Sc1ccc(Cl)cc1 [10-A03, 1-{2-[(4-chlorophenyl)sulfanyl]phenyl}-2,5-dihydro-1H-pyrrole-2,5-dione] | 10.9375
3 | CCCc1ccc(-c2csc(NC(=O)CCl)n2)cc1 [4-C09, 2-chloro-N-[4-(4-propylphenyl)-1,3-thiazol-2-yl]acetamide] | 5.717
4 | N#CC(C(=O)CCl)=C1NC(=O)c2ccccc2N1 [10-P14, 4-chloro-3-oxo-2-(4-oxo-1,2,3,4-tetrahydroquinazolin-2-ylidene)butanenitrile] | 93.75
5 | CC(c1ccc(C(F)(F)F)c(Cl)c1)N(C)C(=O)CCl (stereo not drawn) [7-F14, 2-chloro-N-{1-[3-chloro-4-(trifluoromethyl)phenyl]ethyl}-N-methylacetamide] | 6.593
6 | C=CC(=O)NCc1nc(C2CC2)cs1 [2-A19, N-[(4-cyclopropyl-1,3-thiazol-2-yl)methyl]prop-2-enamide] | 138.207
7 | C[C@H]1CN(C(=O)CCl)CCN1C(=O)c1cscn1 [5-L05, 2-chloro-1-[(3S)-3-methyl-4-(1,3-thiazole-4-carbonyl)piperazin-1-yl]ethan-1-one] | 92.5319
8 | CC(=O)N1c2ccc(C(=O)CCl)cc2CC1C (stereo not drawn) [10-I20, 1-(1-acetyl-2-methyl-2,3-dihydro-1H-indol-5-yl)-2-chloroethan-1-one] | 66.25
9 | CNS(=O)(=O)c1cc(NC(=O)CCl)ccc1C [6-M07, 2-chloro-N-[4-methyl-3-(methylsulfamoyl)phenyl]acetamide] | 112.341
10 | O=C(Nc1nccs1)N1CCSSCC1 [10-O22, N-(1,3-thiazol-2-yl)-1,2,5-dithiazepane-5-carboxamide] | 109.063
11 | N#CC(C(=O)CCl)=C1NC2=C(CCc3ccccc32)S1 [10-N10, 4-chloro-2-{1H,2H,4H,5H-naphtho[1,2-d][1,3]thiazol-2-ylidene}-3-oxobutanenitrile] | 59.6875
12 | CCOC(=O)c1ccc(NC(=O)CCl)cc1 [4-E17, ethyl 4-(2-chloroacetamido)benzoate] | 118.152
13 | CC(NC(=O)CCl)C(=O)Nc1ccc(Cl)cc1 (stereo not drawn) [5-G11, 2-(2-chloroacetamido)-N-(4-chlorophenyl)propanamide] | 83.4244
14 | Cc1nn(-c2ccccc2)c(C)c1CN(C)C(=O)CCl [7-B03, 2-chloro-N-[(3,5-dimethyl-1-phenyl-1H-pyrazol-4-yl)methyl]-N-methylacetamide] | 93.5636
15 | C=CC(=O)N1CCCC1c1nc(N(C)C)no1 (stereo not drawn) [2-C21, 1-{2-[3-(dimethylamino)-1,2,4-oxadiazol-5-yl]pyrrolidin-1-yl}prop-2-en-1-one] | 104.439
16 | C=CC(=O)Nc1cc(NC(=O)C2(OC)CCOC2)ccc1F (stereo not drawn) [3-D05, N-[4-fluoro-3-(prop-2-enamido)phenyl]-3-methoxyoxolane-3-carboxamide] | 96.8219
17 | CN1C(=O)Cc2cc(C(=O)CCl)ccc21 [10-G07, 5-(2-chloroacetyl)-1-methyl-2,3-dihydro-1H-indol-2-one] | 132.813
18 | Cc1nn(CC(C)C)c(Cl)c1C1CCCN1C(=O)C(C)Cl (stereo not drawn) [7-P19, 2-chloro-1-{2-[5-chloro-3-methyl-1-(2-methylpropyl)-1H-pyrazol-4-yl]pyrrolidin-1-yl}propan-1-one] | 108.32
19 | Cc1cc(C(=O)CCl)c(C)n1CCc1ccccc1 [10-B18, 2-chloro-1-[2,5-dimethyl-1-(2-phenylethyl)-1H-pyrrol-3-yl]ethan-1-one] | 102.188
20 | C=CC(=O)N1CCN(Cc2cc(=O)n3ccsc3n2)CC1 [3-F22, 7-{[4-(prop-2-enoyl)piperazin-1-yl]methyl}-5H-[1,3]thiazolo[3,2-a]pyrimidin-5-one] | 101.698
21 | COc1cc(Cl)c(C)cc1N1C(=O)C=CC1=O [10-B15, 1-(4-chloro-2-methoxy-5-methylphenyl)-2,5-dihydro-1H-pyrrole-2,5-dione] | 91.875
22 | C=CC(=O)N(C)CC(=O)N1CCC2(CC1)CC2c1nnc(C(C)C)o1 (stereo not drawn) [2-N22, N-methyl-N-(2-oxo-2-{1-[5-(propan-2-yl)-1,3,4-oxadiazol-2-yl]-6-azaspiro[2.5]octan-6-yl}ethyl)prop-2-enamide] | 98.8686
23 | O=C1C=CC(=O)N1c1ccc2ccccc2c1 [10-D07, 1-(naphthalen-2-yl)-2,5-dihydro-1H-pyrrole-2,5-dione] | 3.125
24 | C=CC(=O)NC(C)c1cnc(C(F)(F)F)s1 (stereo not drawn) [2-A05, N-{1-[2-(trifluoromethyl)-1,3-thiazol-5-yl]ethyl}prop-2-enamide] | 119.06
25 | O=C(CCl)N1CCOc2c1cccc2C(F)(F)F [5-G08, 2-chloro-1-[8-(trifluoromethyl)-3,4-dihydro-2H-1,4-benzoxazin-4-yl]ethan-1-one] | 0.3643
26 | O=C(CCl)NC(Cc1cccc(O)c1)c1ccccc1 (stereo not drawn) [7-N20, 2-chloro-N-[2-(3-hydroxyphenyl)-1-phenylethyl]acetamide] | 100.157
27 | COc1ccc(CNC(=O)CCl)cc1OC [5-O11, 2-chloro-N-[(3,4-dimethoxyphenyl)methyl]acetamide] | 81.6029
28 | CC(Cl)C(=O)N[C@@H]1CCc2c(C#N)cccc21 (stereo partly drawn) [6-P14, 2-chloro-N-[(1R)-4-cyano-2,3-dihydro-1H-inden-1-yl]propanamide] | 122.927
29 | CCN(c1ccc(C(=O)CCl)cc1)S(C)(=O)=O [10-F04, N-[4-(2-chloroacetyl)phenyl]-N-ethylmethanesulfonamide] | 2.1875
30 | N#CC(=Cc1ccc(Cl)c([N+](=O)[O-])c1)C(=O)N1CCCC1 [9-N05, 3-(4-chloro-3-nitrophenyl)-2-(pyrrolidine-1-carbonyl)prop-2-enenitrile] | 107.566

— paper PMC11995724, “Antibiotic target discovery by integrated phenotypic and activity-based profiling of electrophilic fragments” (Cell chemical biology, 2025)
